High-throughput results: PubChem BioAssay, National Center for Advancing Translational Sciences (NCATS)
Shiga inhibitor: A qHTS for Small Molecule Inhibitors of Shiga Toxin | Vero cells, Shiga toxin protein synthesis inhibition reporter | inhibition, % at 38.7 µM | 290,000 tested, 9.2% active | AID 2315, 2010; in the data active = inhibition mostly above about 28%, no sharp cut-off; inactive = mostly below about 43%; note: 0% is about no effect
Pf growth 96h: Primary qHTS for delayed death inhibitors of the malarial parasite plastid, 96 hour incubation; P. falciparum luciferase reporter growth, 96 h; Potency, µM (highest dose often 28.7 µM), for inactives: at the top dose activity change, negative = inhibition, most hits filed as inhibitors; 320,000 tested, 6.9% active; AID 504834, 2011; note: potency is the fitted concentration of half-maximal effect; % is set by controls: 0 for no effect and ±100 for the full control effect
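Cell-based qHTS: luciferase-tagged P. falciparum in erythrocytes (2% hematocrit, 0.05% parasitemia final) incubated with compounds for 96 hours, 37 C, 5% CO2; luciferase detection reagent then added and luminescence measured.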
Pf growth 48h: Primary qHTS for delayed death inhibitors of the malarial parasite plastid, 48 hour incubation. P. falciparum luciferase growth in erythrocytes, 48 h. Potency, µM (series often up to 28.7 µM), for the others: top-dose activity change, negative = inhibition, actives largely listed as inhibitors. 310,000 tested, 5.9% active; note: potency is the fitted concentration of half-maximal effect; % is set by controls: 0 for no effect and ±100 for the full control effect
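Erythrocytes infected with P. falciparum carrying an integrated firefly luciferase reporter (2% hematocrit, 0.1% parasitemia final) were exposed to compounds in RPMI 1640 with 0.5% Albumax at 37 C, 5% CO2. Growth inhibition was scored as reduced luminescence.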
Lassa entry inh: qHTS for Inhibitors of binding or entry into cells for Lassa Virus; Lassa virus pseudotype entry inhibition, cell reporter; Potency, µM (doses to about 37.9 µM), for the others: top-dose activity change, negative = inhibition, actives largely listed as inhibitors; 300,000 tested, 1.2% active; AID 540256, 2011; calls by dose curve; tested in HEK293 cells; note: potency is the fitted concentration of half-maximal effect; % is set by controls: 0 for no effect and ±100 for the full control effect; nearly all actives have a fitted effect of over 50% in size
CHX counter: Cycloheximide Counterscreen for Small Molecule Inhibitors of Shiga Toxin; max response, %; cell reporter, cycloheximide protein synthesis inhibition counterscreen; AID 2314, 2010; 300,000 tested, 12% active; in the data active = max response mostly above about 13%, no sharp cut-off; inactive = mostly below about 14%; note: read at 38.3 µM for the half of the compounds with a filed dose; 0% is about no effect
Marburg entry inh: qHTS for inhibitors of binding or entry into cells for Marburg Virus | Marburg virus pseudotyped entry inhibition, cell reporter | Potency, µM (series often up to 37.8 µM), without a hit: top-dose activity change, negative = inhibition, hits mostly inhibitors | 300,000 tested, 1.8% active | AID 540276, 2011; calls by dose curve; tested in HEK293 cells; note: potency is the fitted concentration of half-maximal effect; % is set by controls: 0 for no effect and ±100 for the full control effect
Starred values were filed as active, the others as inactive; [ ] = dose if it differs, or a comment. Hits are enriched below; roughly 19% of the tested compounds scored in any of these assays. Unless noted, calls come from the whole dose curve; as a rule, active = well fitted inhibition curve with a large enough effect; inconclusive = small, poorly fitted or top-dose-only effect, or another doubt; inactive = no such curve, though single readings can be large or run the other way.

Results for CCc1ccc(CNc2ccc3c(c2)ncn3C)cc1 ?
Shiga inhibitor: 72.7*; Pf growth 96h: inconclusive; Pf growth 48h: 148.2%; Lassa entry inh: inconclusive; CHX counter: 24.7*; Marburg entry inh: 10.2%

How did CCCCn1c(SCC(=O)N2CC(=O)Nc3ccccc32)nnc1-c1ccoc1C do in these assays?
Shiga inhibitor: 14.9; Pf growth 96h: -1.9%; Pf growth 48h: inconclusive; Lassa entry inh: 9.0%; CHX counter: -0.6; Marburg entry inh: -1.5%

Results for COc1cccc2cc(-c3nc4sc5c(c4c(=O)[nH]3)CCC(C(C)(C)C)C5)c(=O)oc12 (stereo not given) ?
Lassa entry inh: 0.5%[46.1 µM]

How did Cc1ccccc1NC(=O)c1cnn(-c2ccccc2)c1C do in these assays?
Shiga inhibitor: 75.3*; Pf growth 96h: 471.7%; Pf growth 48h: 80.8%; Lassa entry inh: 4.7%; CHX counter: 41.8*; Marburg entry inh: inconclusive

What do the screens show for `CCCn1c(=O)c(C(=O)Nc2ccccc2C)c(O)c2ccccc21`?
Pf growth 96h: 3.8%; Pf growth 48h: 61.8%; Lassa entry inh: 12.1%; CHX counter: 14.4*; Marburg entry inh: 23.6%

What do the screens show for `CC(C)(C)n1ncc(Oc2ccccc2[N+](=O)[O-])c(Cl)c1=O`?
Shiga inhibitor: -17.1; Pf growth 96h: -4.9%; Pf growth 48h: -25.0%; Lassa entry inh: -10.8%; CHX counter: 4.3; Marburg entry inh: -25.4%

Results for O=S(=O)(c1ccc(Br)cc1)c1nc(-c2ccco2)oc1NCC1CCCO1 (stereo not given) ?
Shiga inhibitor: 16.4; Pf growth 96h: 43.9%; Pf growth 48h: -2.3%; Lassa entry inh: -0.5%; CHX counter: 2.7; Marburg entry inh: -9.9%

How did Cc1cccnc1CN1CCN(C(=O)c2cc(COc3ccc4ncccc4c3)on2)CC1 do in these assays?
Shiga inhibitor: -6.0; Pf growth 96h: inconclusive; Pf growth 48h: 8.5%; Lassa entry inh: inconclusive; CHX counter: 1.6; Marburg entry inh: inconclusive

What do the screens show for `O=C(NCCSc1ccccc1)c1ccccc1Cl`?
Shiga inhibitor: 97.0*; Pf growth 96h: -3.0%; Pf growth 48h: 249.6%; Lassa entry inh: -25.7%; CHX counter: 63.7*; Marburg entry inh: inconclusive

Results for CN(C)/C=N/C(=S)Nc1ccc(F)cc1 ?
Shiga inhibitor: 38.1*; Pf growth 96h: 38.5%; Pf growth 48h: 23.4%; Lassa entry inh: 0.3%; CHX counter: 24.7*; Marburg entry inh: 14.2%

What do the screens show for `CCOC(=O)/C=C1\SCC(=O)N1CC(=O)Nc1cc(S(=O)(=O)N(C)C)ccc1C`?
Lassa entry inh: -5.5%[46.1 µM]; Marburg entry inh: 1.1%[46.1 µM]

How did O=[N+]([O-])c1ccc(C[n+]2cccc3ccccc32)cc1 do in these assays?
Shiga inhibitor: 3.8; Pf growth 96h: inconclusive; Pf growth 48h: 10.4µM*; Lassa entry inh: 14.4%; CHX counter: 8.7; Marburg entry inh: 8.2%[46.1 µM]

What do the screens show for `Cc1cccc(N2CCN(C(=S)c3ccc(-c4ccccc4[N+](=O)[O-])o3)CC2)c1`?
Shiga inhibitor: -2.1; Pf growth 96h: 1.4%; Pf growth 48h: -2.2%; Lassa entry inh: inconclusive; CHX counter: 0.7; Marburg entry inh: 5.7%

What do the screens show for `O=C(O)C=C1CCN(c2ncc(C(F)(F)F)cc2Cl)CC1`?
Shiga inhibitor: 33.9; Pf growth 96h: inconclusive; Pf growth 48h: 36.7%; Lassa entry inh: 10.4%; CHX counter: 26.2*; Marburg entry inh: 5.5%

How did COc1ccc(Br)cc1C1NC(c2ccc3c(c2)OCO3)=CC(c2cc(Cl)ccc2O)N1 (stereo not given) do in these assays?
Shiga inhibitor: 89.8*; CHX counter: 45.1*

Results for Cc1ccc(NC(=S)N2CCN(S(=O)(=O)c3ccccc3)CC2)cc1 ?
Shiga inhibitor: -10.6; Pf growth 96h: inconclusive; Pf growth 48h: -1.1%; Lassa entry inh: 4.8%[46.1 µM]; CHX counter: 0.5; Marburg entry inh: 25.8%[46.1 µM]

What do the screens show for `CC1CCC(NC(=O)CN2C(=O)C3CCCN3c3ncc(Cl)cc32)CC1` (stereo not given)?
Shiga inhibitor: -1.4; Pf growth 48h: 3.7µM*; CHX counter: -2.4; Marburg entry inh: 0.5%

What do the screens show for `O=C(NCC(c1cccnc1)N1CCN(c2ccc(F)cc2)CC1)c1ccc(F)cc1` (stereo not given)?
Shiga inhibitor: -0.1; Pf growth 96h: 54.9%; Pf growth 48h: inconclusive; Lassa entry inh: inconclusive; CHX counter: 0.3; Marburg entry inh: inconclusive

Results for COc1ccc(/C(O)=C2/C(=O)C(=O)N(CCN3CCOCC3)C2c2ccccn2)cc1 (stereo not given) ?
Shiga inhibitor: 54.3*; Pf growth 96h: inconclusive; Pf growth 48h: 40.4%; Lassa entry inh: 21.7%; CHX counter: 33.2*; Marburg entry inh: 2.0%[46.1 µM]

What do the screens show for `Cc1ccc2sc(NC(=O)c3ccc4c(c3)OCCO4)nc2c1C`?
Lassa entry inh: 18.6%[46.1 µM]

How did COc1ccc(C(C(=O)NCc2ccccc2)N(Cc2ccco2)C(=O)c2snc(C(N)=O)c2N)cc1 (stereo not given) do in these assays?
Shiga inhibitor: 7.4; Pf growth 96h: 1.2%; Pf growth 48h: inconclusive; CHX counter: -2.1; Marburg entry inh: inconclusive

How did CCC(=NCc1ccc(Cl)c(Cl)c1)c1nc(-c2ccco2)oc1O do in these assays?
Shiga inhibitor: 48.2*; Pf growth 96h: 11.7µM*; Pf growth 48h: inconclusive; Lassa entry inh: inconclusive; CHX counter: 23.0; Marburg entry inh: inconclusive

How did CCCCNC(=O)CCC(=O)Nc1ncc(-c2ccc(C)cc2)n1C do in these assays?
Shiga inhibitor: 27.3; Pf growth 48h: 34.3%; Lassa entry inh: -10.6%; CHX counter: 14.6; Marburg entry inh: 7.2%

How did CC(OC(=O)c1cc(=O)[nH]c2ccccc12)C(=O)c1ccccc1 (stereo not given) do in these assays?
Shiga inhibitor: -8.0; Pf growth 96h: -26.4%; Pf growth 48h: 7.2%; Lassa entry inh: 22.0%[46.1 µM]; CHX counter: -2.7; Marburg entry inh: 9.2%[46.1 µM]

Results for O=C1NC(=S)N/C1=C\C=C\c1ccccc1 ?
Shiga inhibitor: 50.4*; Pf growth 96h: 37.4%; Pf growth 48h: 58.6%; CHX counter: 30.3*

How did CC1(C#N)c2ccccc2C(Br)=CN1C(=O)c1ccccc1 (stereo not given) do in these assays?
Pf growth 96h: inconclusive; Pf growth 48h: 10.4µM*

Results for N#Cc1c(-c2ccco2)ccn(Cc2ccc(F)cc2)c1=O ?
Shiga inhibitor: 1.1; Pf growth 96h: inconclusive; Pf growth 48h: inconclusive; Lassa entry inh: 2.3%; CHX counter: 5.3; Marburg entry inh: 0.4%

How did O=Cc1cc([N+](=O)[O-])ccc1N1CCN(Cc2ccc3c(c2)OCO3)CC1 do in these assays?
Shiga inhibitor: 19.0; Pf growth 96h: -5.4%; Pf growth 48h: 3.0%; Lassa entry inh: 7.4%[46.1 µM]; CHX counter: 11.7; Marburg entry inh: 2.6%[46.1 µM]

Results for Cn1nc(CC(=O)NC2CCCCCC2)c2ccccc2c1=O ?
Shiga inhibitor: -1.9; Pf growth 96h: 9.8%; CHX counter: -0.5
